# Reference: ChEMBL document CHEMBL1157539, “Thousands of chemical starting points for antimalarial lead identification” (Nature, 2010)
# Tested on: HepG2
# Assay: GSK_TCMDC: Percent inhibition of human HepG2 cell line. Test compounds present at 10uM.
# Type: functional
row,SMILES,Inhibition [%]
1,CCOC(=O)COc1cccc(CNc2ccc3nc(N)nc(N)c3c2)c1,18
2,Cc1[nH]c(C)c(-c2ccc(OCc3ccc(OC(F)(F)F)cc3)nc2)c(=O)c1Br,10
3,O=C(Nc1ccc(I)cc1)N1CCc2sccc2C1CN1CCCCC1 (centres undefined),33
4,CN1CCCC1CCNCc1cccc(-c2cnc(N(C)C3CCCCC3)nc2)c1 (centres undefined),98
5,N#Cc1ccc(-c2ccc(C(=O)NCCCCN3CCC(c4ccc5c(c4OCc4ccncc4)CCCC5)CC3)cc2)cc1,41
6,Cc1cccc2nc(-c3ccc(-c4ccc(NC(=O)C(C)CN5CCN(C)CC5)cc4)s3)[nH]c12 (centres undefined),17
7,O=C(NCC1CCN(CCN2CCc3ccc4c(c3C2)OCO4)CC1)c1ccc(-c2ccc(C(F)(F)F)cc2)cc1,66
8,O=C(/C=C/c1ccc(Cl)c(Cl)c1)NCC(CCCN1CCC(c2c[nH]c3ccccc23)CC1)c1ccccc1 (centres undefined),98
9,CCOC(=O)c1ccc(NC(=O)N[C@@H](Cc2ccccc2)C(=O)NC2CCN(Cc3ccc(OCCCN(C)C)cc3)C2)cc1 (some centres undefined),5
10,COc1ccc2nccc([C@@H](O)CN3CCC(NCCOc4ccccc4C#N)CC3)c2c1.O=C(O)C(=O)O,10
11,CCCC(CNCc1ccccc1)CNc1cc(=O)c2ccccc2[nH]1 (centres undefined),2
12,CC(Cc1ccc(OCCN2CCN(c3ccccc3)CC2)cc1)NCC(O)c1cccc(Cl)c1F.Cl (centres undefined),40
13,Fc1cccc(COc2ccc(Nc3ncnc4sc(C#CCNC5CCC5)cc34)cc2Cl)c1,15
14,O=C(NC1CCCCC1)N(Cc1ccc(-c2ccc(CNCc3ccc4c(c3)OCO4)cc2)cc1)C1CCN(Cc2ccccc2)CC1.O=C(O)C(F)(F)F,28
15,N#Cc1ccc(N/C(=N\c2cccc(Cl)c2Cl)NCc2ccc(Cl)cc2Cl)c(O)c1,3
16,Cl.c1ccc2nc(NCCCCCCCCNc3ccc4ccccc4n3)ccc2c1,52
17,CCOc1cc(C)ccc1C1CCN(CCCCNC(=O)c2ccc(-c3ccc(Cl)cn3)cc2)CC1.Cl,19
18,CCNc1cc(C(=O)N[C@@H](Cc2ccccc2)[C@H](O)CNC(CC)c2cccc(Cl)c2)cc(N2CCCC2=O)c1.Cl (some centres undefined),12
19,O=C(N[C@@H](Cc1ccccc1)[C@H](O)CNC1CCOCC1)c1cc(C2CCCC2)cc(N2CCCCS2(=O)=O)c1.O=CO,3
20,NCc1ccc(CNCc2cccc(-c3ccc(-c4nc5ccccc5[nH]4)cc3)c2)cc1.O=C(O)C(F)(F)F,10
21,Cc1cccc(S(=O)(=O)Nc2cccc(CCN3CCC(N4CCCCC4)CC3)c2)c1,15
22,Cc1cccc2nc(-c3ccc(-c4cccc(CN5CCN(CCN6CCOCC6)CC5)c4)s3)[nH]c12.O=C(O)C(F)(F)F,33
23,CN1CCN(Cc2cccc(Nc3nccc(Nc4ccc(Oc5ccccc5)cc4)n3)c2)CC1,30
24,COc1ccccc1C1CCN(C2CCC(NC(=O)c3cc4cc(C(C)C)ccc4[nH]3)CC2)CC1 (centres undefined),100
25,COc1ccc(Cl)cc1S(=O)(=O)Nc1cccc(CCN2CCC(N3CCCCC3)CC2)c1,33
26,CCc1ccc(-n2c(=O)c3cccnc3n2CC(=O)NC2CCCC2)cc1,0
27,COc1ccc(-c2ccc(NC(=O)c3cccc(Cl)c3)cc2)cc1CNC(C)C.O=C(O)C(F)(F)F,26
28,O=C(NCC1CC1)C1Cc2c([nH]c3ccc(Br)cc23)C2(CCN(CCc3ccccc3)CC2)N1 (centres undefined),14
29,CCCC(C)Nc1nc(C)cc(N[C@@H](Cc2ccccc2)C(=O)Nc2ccc(OC)cc2)n1.O=C(O)C(F)(F)F (some centres undefined),24
